# From PubChem BioAssay
# Calls of active or inactive are those of the source.
# Key:
# [1] = binders of probe aFSTL3 on microarray, primary screen, stem cell growth factor project, biochemical, small-molecule microarray, fluorescence 635/667 (AID 1064); settings: higher = more signal;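 note: measures binding of the biotinylated anti-FSTL3 antibody to printed compounds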
# [2] = binders from COS7 lysate, DM2A8 probe, primary screen, torsin A project, cell lysate, small-molecule microarray, fluorescence 635/667 (AID 1065); settings: higher = more signal, COS7 lysate expressing mutant human TOR1A
# [3] = binders of probe aFGF2 on microarray, primary screen, stem cell growth factor project, biochemical, small-molecule microarray, fluorescence 635/667 (AID 1067); settings: higher = more signal;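 note: measures binding of biotinylated aFGF2 protein to printed compounds on slides; z-score merges feature fluorescence and signal-to-noise across triplicate slides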
# [4] = binders of probe aFGF10 on microarray, primary screen, stem cell growth factor project, biochemical, small-molecule microarray, fluorescence 635/667 (AID 1071); settings: higher = more signal;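 note: score merges 667 nm spot intensity and signal to noise from triplicate slides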
# [5] = target: Neurogenic locus notch homolog protein 2 (Homo sapiens) (UniProt Q04721); assay: Notch2 binders on small-molecule microarrays, primary screen, biochemical, small-molecule microarray, 635 nm fluorescence, stem cell growth factors (AID 1073); settings: Notch2 binding, higher = more signal
# [6] = target: Pro-neuregulin-1, membrane-bound isoform (Homo sapiens) (UniProt Q02297); assay: NRG1 binders on small-molecule microarrays, primary screen, psychiatric disease protein project, biochemical, small-molecule microarray, fluorescence 635/667 (AID 1075); settings: NRG1 binding, 635 nm fluorescence, higher = more signal;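 note: score combines 667 nm spot fluorescence with signal to noise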
# [7] = tested on: Neuregulin-1 EGF-like domain; assay: binders of neuregulin-1 EGF-like domain, primary screen, biochemical, small-molecule microarray, 635 nm fluorescence (AID 1081); settings: small-molecule microarray binding, higher = more signal;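 note: binding of the protein to compounds printed on small-molecule microarray slides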
# [8] = FRG1 promoter luciferase signal modulators, primary screen, FRG1 inhibition for FSHD, cell-based, C2C12 myotubes, firefly/Renilla luciferase, luminescence (AID 1084); settings: higher = more signal, called active from +8 up or from −8 down
# [9] = binders of probe aFST on microarray, primary screen, stem cell growth factor project, biochemical, small-molecule microarray, fluorescence 635/667 (AID 1086); settings: higher = more signal;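 note: score merges 667 nm fluorescence with signal-to-noise of each printed compound spot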
# [10] = binders of probe aHhip on microarray, primary screen, stem cell growth factor project, biochemical, small-molecule microarray, fluorescence 635/667 (AID 1087); settings: higher = more signal;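 note: score merges spot fluorescence at 667nm with spot signal to noise ratio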
# [11] = tested on: PRMT1 (protein arginine N-methyltransferase 1); assay: PRMT1 binders on small-molecule microarrays, primary screen, biochemical, small-molecule microarray, 635 nm fluorescence (AID 1088); settings: small-molecule microarray binding, higher = more signal;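 note: binding of Prmt1 protein to compounds spotted on small-molecule microarray slides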
# [12] = yeast growth modulation, basal conditions, primary screen, YJM789 clinical isolate, OD600, 24 h (AID 1089);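 note: growth of clinical yeast isolate S. cerevisiae YJM 789 seeded 1000 cells per well; test concentration not given here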; settings: S. cerevisiae YJM789 growth, higher = more signal, called active from +8 up or from −8 down
# [13] = fission yeast growth modulation, primary screen, strain 972, OD600, 24 h, no modulator (AID 1090);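 note: basal condition with compound alone and no growth modifier present; test concentration not given here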; settings: S. pombe 972 growth, higher = more signal, called active from +8 up or from −8 down
# [14] = S. cerevisiae growth modulation with rapamycin, primary screen, strain BY4716, OD600, 96 h (AID 1091); settings: higher = more signal, called active from +8 up or from −8 down; note: test concentration not given here
# [15] = target: Torsin-1A-interacting protein 2 (Homo sapiens) (UniProt Q8NFQ8); assay: LULL1 binders on small-molecule microarray, primary screen, cell lysate, human LULL1 lysate, 635/667 nm fluorescence (AID 1092); settings: hLULL1 lysate binding, 635 nm fluorescence, higher = more signal;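 note: probe is lysate of COS7 cells overexpressing human LULL1; score merges per-feature 667 nm fluorescence with signal-to-noise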
# [16] = E. coli growth modulation, two-sided OD650, primary screen, E. coli filamentation project, strain DRC41, 24 h (AID 1093); settings: OD650, 24 h, higher = more signal, called active from +8 up or from −8 down;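 note: MC1000 strain lacking acrAB efflux and sulA so SOS filamentation is blocked; test concentration not given here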
# [17] = small-molecule microarray binders of probe aLefty2, primary screen, biochemical, biotinylated probe, 635/667 nm fluorescence (AID 1094); settings: higher = more signal;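 note: score merges spot fluorescence near 667 nm with spot signal-to-noise ratio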
# [18] = tested on: Noggin (protein binding on small-molecule microarray); assay: Noggin binders on small-molecule microarray, primary screen, biochemical, 635/667 nm fluorescence (AID 1095); settings: 635 nm fluorescence, higher = more signal;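 note: score merges 667 nm feature fluorescence with signal to noise over triplicate slides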
# [19] = target: Neurogenic locus notch homolog protein 3 (Homo sapiens) (UniProt Q9UM47); assay: NOTCH3 binders on small-molecule microarray, primary screen, biochemical, 635/667 nm fluorescence (AID 1096); settings: NOTCH3 binding, 635 nm fluorescence, higher = more signal
# [20] = small-molecule microarray binders of probe aEGFR, primary screen, biochemical, biotinylated probe, 635/667 nm fluorescence (AID 1097); settings: higher = more signal;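 note: probe is a biotinylated anti-EGFR antibody binding compounds printed on slides; score combines fluorescence near 667 nm and signal to noise of each spot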
# Pro-neuregulin-1, membrane-bound isoform (Homo sapiens), sequence (Q02297 whole entry, looked up, the tested form may be a part, canonical isoform): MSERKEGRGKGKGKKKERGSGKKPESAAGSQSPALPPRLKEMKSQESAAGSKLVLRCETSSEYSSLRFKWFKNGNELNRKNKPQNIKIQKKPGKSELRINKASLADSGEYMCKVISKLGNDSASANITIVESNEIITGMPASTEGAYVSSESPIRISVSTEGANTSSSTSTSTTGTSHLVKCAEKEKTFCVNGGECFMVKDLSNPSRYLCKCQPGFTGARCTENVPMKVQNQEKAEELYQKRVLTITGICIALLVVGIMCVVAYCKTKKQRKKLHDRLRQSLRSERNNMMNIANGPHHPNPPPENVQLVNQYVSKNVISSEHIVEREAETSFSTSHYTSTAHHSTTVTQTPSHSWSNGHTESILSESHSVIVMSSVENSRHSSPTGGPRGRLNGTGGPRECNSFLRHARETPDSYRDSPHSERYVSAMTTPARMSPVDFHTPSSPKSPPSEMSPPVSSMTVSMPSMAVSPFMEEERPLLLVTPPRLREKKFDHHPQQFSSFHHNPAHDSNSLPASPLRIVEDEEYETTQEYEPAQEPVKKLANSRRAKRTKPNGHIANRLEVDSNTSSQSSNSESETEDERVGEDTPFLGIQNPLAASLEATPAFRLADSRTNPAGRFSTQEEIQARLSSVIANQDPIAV
# Torsin-1A-interacting protein 2 (Homo sapiens), sequence (Q8NFQ8 whole entry, looked up): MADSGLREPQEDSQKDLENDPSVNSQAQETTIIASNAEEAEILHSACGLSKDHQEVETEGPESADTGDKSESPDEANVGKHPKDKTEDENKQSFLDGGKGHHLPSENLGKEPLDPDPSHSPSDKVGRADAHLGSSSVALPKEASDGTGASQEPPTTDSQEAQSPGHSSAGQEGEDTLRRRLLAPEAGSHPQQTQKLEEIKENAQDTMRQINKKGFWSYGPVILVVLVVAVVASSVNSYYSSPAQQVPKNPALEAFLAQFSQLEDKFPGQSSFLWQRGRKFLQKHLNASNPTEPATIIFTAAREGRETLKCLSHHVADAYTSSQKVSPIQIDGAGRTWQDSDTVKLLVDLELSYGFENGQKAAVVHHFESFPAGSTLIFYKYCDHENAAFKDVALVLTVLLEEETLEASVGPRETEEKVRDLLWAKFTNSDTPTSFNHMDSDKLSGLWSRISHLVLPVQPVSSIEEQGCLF
# Neurogenic locus notch homolog protein 3 (Homo sapiens), sequence (Q9UM47 whole entry, looked up): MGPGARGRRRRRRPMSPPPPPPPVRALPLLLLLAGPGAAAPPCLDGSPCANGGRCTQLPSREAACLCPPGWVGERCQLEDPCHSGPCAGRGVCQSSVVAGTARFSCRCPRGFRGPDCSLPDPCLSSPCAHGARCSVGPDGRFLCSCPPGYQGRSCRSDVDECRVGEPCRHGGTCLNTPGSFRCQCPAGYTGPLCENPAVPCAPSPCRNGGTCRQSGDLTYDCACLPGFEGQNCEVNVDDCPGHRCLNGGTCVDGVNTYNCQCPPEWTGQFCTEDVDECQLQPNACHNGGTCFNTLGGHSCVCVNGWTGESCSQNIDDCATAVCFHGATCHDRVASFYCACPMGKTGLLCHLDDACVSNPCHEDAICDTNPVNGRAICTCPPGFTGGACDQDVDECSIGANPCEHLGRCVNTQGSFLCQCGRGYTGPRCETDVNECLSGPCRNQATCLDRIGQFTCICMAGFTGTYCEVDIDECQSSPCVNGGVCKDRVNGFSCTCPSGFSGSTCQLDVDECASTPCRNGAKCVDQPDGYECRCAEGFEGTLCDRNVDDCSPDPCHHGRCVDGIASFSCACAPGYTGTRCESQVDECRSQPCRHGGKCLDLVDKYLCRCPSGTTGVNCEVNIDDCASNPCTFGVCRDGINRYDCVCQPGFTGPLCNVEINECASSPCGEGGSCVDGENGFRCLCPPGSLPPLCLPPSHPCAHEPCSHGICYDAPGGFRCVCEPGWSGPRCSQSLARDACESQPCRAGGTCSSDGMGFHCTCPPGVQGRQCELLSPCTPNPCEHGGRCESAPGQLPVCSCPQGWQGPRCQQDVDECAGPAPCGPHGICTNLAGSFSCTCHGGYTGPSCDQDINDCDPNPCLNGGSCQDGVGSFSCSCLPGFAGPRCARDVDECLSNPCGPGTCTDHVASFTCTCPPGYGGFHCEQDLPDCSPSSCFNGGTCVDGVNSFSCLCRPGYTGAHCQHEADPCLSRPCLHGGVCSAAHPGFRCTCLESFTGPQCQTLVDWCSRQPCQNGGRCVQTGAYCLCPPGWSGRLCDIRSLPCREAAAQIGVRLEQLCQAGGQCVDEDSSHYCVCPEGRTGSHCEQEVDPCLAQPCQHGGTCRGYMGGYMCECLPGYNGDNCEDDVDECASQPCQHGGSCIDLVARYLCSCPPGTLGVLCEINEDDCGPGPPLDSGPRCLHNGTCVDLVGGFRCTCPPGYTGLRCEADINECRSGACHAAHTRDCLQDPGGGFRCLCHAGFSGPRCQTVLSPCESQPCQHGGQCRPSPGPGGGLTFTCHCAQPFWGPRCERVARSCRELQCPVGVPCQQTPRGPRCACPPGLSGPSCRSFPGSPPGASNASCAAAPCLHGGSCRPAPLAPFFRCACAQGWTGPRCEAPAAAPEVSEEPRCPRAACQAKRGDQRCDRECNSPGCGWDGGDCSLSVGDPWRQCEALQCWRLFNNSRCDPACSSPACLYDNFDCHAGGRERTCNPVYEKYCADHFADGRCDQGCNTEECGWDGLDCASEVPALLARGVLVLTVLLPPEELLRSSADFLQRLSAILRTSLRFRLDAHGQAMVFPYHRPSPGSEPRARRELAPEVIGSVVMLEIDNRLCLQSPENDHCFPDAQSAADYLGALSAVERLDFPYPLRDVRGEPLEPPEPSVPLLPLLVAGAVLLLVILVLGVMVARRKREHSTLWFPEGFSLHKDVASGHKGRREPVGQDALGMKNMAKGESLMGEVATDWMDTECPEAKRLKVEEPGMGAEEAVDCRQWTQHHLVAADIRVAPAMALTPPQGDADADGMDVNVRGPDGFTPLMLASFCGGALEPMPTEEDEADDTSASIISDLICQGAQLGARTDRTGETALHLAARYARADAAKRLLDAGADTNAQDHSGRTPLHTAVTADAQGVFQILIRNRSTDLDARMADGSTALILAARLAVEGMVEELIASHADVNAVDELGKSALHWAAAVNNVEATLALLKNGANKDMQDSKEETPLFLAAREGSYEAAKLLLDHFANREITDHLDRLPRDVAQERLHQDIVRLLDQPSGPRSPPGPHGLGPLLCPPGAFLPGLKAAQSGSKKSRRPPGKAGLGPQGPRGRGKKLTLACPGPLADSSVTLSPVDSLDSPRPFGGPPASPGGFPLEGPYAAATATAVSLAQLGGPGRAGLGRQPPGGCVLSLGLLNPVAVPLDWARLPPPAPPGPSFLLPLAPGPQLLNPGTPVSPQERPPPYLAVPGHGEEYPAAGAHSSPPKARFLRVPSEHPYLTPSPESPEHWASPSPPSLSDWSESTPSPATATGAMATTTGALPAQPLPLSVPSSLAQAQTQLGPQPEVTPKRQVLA
SMILES,composite z-score [1],composite z-score [2],composite z-score [3],composite z-score [4],composite z-score [5],composite z-score [6],composite z-score [7],z-score [8],composite z-score [9],composite z-score [10],composite z-score [11],z-score [12],z-score [13],z-score [14],composite z-score [15],z-score [16],composite z-score [17],composite z-score [18],composite z-score [19],composite z-score [20]
O=C1C2C=CC(C(O)C3CC=CCC3)N(Nc3ccc([N+](=O)[O-])cc3)C2C(=O)N1c1ccccc1 (stereo not given),1.47,1.28,0.428,1.14,1.54,1.61,1.26,-1.06 (inactive),2.28,0.0729,1.41,-1.09 (inactive),0.531 (inactive),2.22 (inactive),3.22,0.0043 (inactive),0.486,0.7,1.06,0.298
CC1CC/C=C\[C@H]2OC34C=CCN(C(C)C)C(=O)[C@H]3N(C(C)CO)C(=O)[C@@H]4C2C(=O)O1 (stereo not given in full),-0.213,0.104,-0.129,-0.19,-0.0047,-0.43,0.238,-0.658 (inactive),-0.088,-0.137,0.216,0.0052 (inactive),0.285 (inactive),-0.448 (inactive),0.476,1.62 (inactive),-0.172,0.202,0.41,-0.158
COc1cccc(C)c1NC(=O)O[C@H]1[C@H](OC(=O)Nc2ccc3c(c2)OCO3)[C@H](OC(=O)Nc2ccc3c(c2)OCO3)[C@@H](OC)O[C@@H]1CO,0.394,0.439,0.06,0.867,1.25,1.13,1.35,3.61 (inactive),1.05,0.12,1.55,1.5 (inactive),0.718 (inactive),4.29 (inactive),3.19,0.358 (inactive),0.107,0.701,1.04,-0.0192
COc1ccc([Si](C)(C)[C@H]2[C@H](CC(=O)N(CCO)Cc3ccccc3)O[C@@]3(C(=O)N(Cc4cccc(N5CCCCC5=O)c4)c4ccccc43)[C@@H]2C)cc1,-0.4,1.12,-0.0557,0.141,0.262,0.535,0.907,-2.71 (inactive),0.0417,-0.166,1.45,-1.68 (inactive),-0.0671 (inactive),2.14 (inactive),0.876,1.27 (inactive),-0.0719,0.659,0.604,-0.045
O=C(O)C1=CC[C@H]2C(=O)N(c3ccccc3)C(=O)[C@@H]12,0.115,-0.037,0.0601,0.676,1.58,0.42,1.16,-0.127 (inactive),0.914,0.0749,0.964,0.735 (inactive),1.38 (inactive),1.52 (inactive),2.5,-0.148 (inactive),0.0694,-0.312,1.06,0.186
